Publication PMC10726135, “HNF4α isoforms regulate the circadian balance between carbohydrate and lipid metabolism in the liver”
Over roughly 18,000 sequences, “log2 normalized intensity” has its median near 0.36; the highest 2% begin near 7.3. The entries come from a sample that favours the highest values as a whole.

Target: T1, HNF4alpha8 (COS-7 nuclear extract) (Homo sapiens, UniProt P41235-5 1-452)
T1 sequence: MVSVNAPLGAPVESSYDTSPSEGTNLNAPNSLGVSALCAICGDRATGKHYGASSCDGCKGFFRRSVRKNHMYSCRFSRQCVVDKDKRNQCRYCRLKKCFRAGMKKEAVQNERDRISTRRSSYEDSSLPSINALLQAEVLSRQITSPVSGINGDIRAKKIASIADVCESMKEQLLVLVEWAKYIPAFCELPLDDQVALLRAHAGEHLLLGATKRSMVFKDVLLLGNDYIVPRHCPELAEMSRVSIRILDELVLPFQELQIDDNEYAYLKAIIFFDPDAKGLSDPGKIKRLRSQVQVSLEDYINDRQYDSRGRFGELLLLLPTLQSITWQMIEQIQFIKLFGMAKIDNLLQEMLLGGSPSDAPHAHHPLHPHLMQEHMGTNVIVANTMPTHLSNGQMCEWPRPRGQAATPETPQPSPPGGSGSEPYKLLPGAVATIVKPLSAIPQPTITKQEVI
Assay: protein-binding microarray; COS-7 nuclear extract on double-stranded Agilent 4x180k PBM; binding buffer, salt, pH and temperature not given in the material; high values mean tight binding
Details: chain copies: 2; label: 3' end of strand 1 on the slide; dsDNA, one strand shown
Procedure, shortened: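 Nuclear extracts from COS-7 cells expressing a transiently transfected human HNF4α isoform were put on a custom Agilent SurePrint G3 4x180k array carrying ~44,000 double-stranded ~60-nt test sequences in quadruplicate. Imaging used an Agilent G2565CA scanner at 2-µm resolution. Binding signal is the background-corrected, normalized gProcessedSignal from Agilent software.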

Sequence	binding signal [log2 normalized intensity]
CCCCCGCAACTATTTATGAGTCTTGGGAATGCCTAGGGAGATTAGAGTATCGGTCGA	0.709
CTTATCAGCAGCTGGGGTGACTGATTGGAGGCCTAGGGAGATTAGAGTATCGGTCGA	0.845
GGATCCTTGGAGGACCTTGGGTTCATTTTAGCCTAGGGAGATTAGAGTATCGGTCGA	2.86
GAGTCCAAACTGGGACCTGTGACACTCTGCGCCTAGGGAGATTAGAGTATCGGTCGA	0.644
AGAATGGAGAAAACAACATTCCTTGTGTTTGCCTAGGGAGATTAGAGTATCGGTCGA	0.48
ACCCACCCACACCTCCCCTTTGTTTAACTTGCCTAGGGAGATTAGAGTATCGGTCGA	2.79
CCCAGTATGAGCGGCGCTGACCCCGGGAGCGCCTAGGGAGATTAGAGTATCGGTCGA	3.67
AGAAAACACAGAGATCTGATCAAAGGTCATGCCTAGGGAGATTAGAGTATCGGTCGA	6.61
CACTCATGGTGTTTGCTTTGTGAAGGCTTAGCCTAGGGAGATTAGAGTATCGGTCGA	0.417
AGATTTGAATATGTACATGGACTTTGAACCGCCTAGGGAGATTAGAGTATCGGTCGA	10.6
TTTGGACTTTGGACTTGGGACTTTCGAGTTGCCTAGGGAGATTAGAGTATCGGTCGA	8.22
TTGAGCTGGATGACCTTTGTCCTGGCACAAGCCTAGGGAGATTAGAGTATCGGTCGA	8
ATAGCAAACACGATTGGATGGAAGGTCCTTGCCTAGGGAGATTAGAGTATCGGTCGA	0.748
TTCACCTTTCGCCCTTTGTCCTATGACTCTGCCTAGGGAGATTAGAGTATCGGTCGA	5.44
AGGTCAGGGAGTAGGTTTGATTTGTGAAAGGCCTAGGGAGATTAGAGTATCGGTCGA	1.03
GTCTTACTGATGGGCAAAGTTTTCAAGAATGCCTAGGGAGATTAGAGTATCGGTCGA	1.24
TGAGGGGACAAAGTTCGTGGAAAGTGGAAGGCCTAGGGAGATTAGAGTATCGGTCGA	3.11
CTTCCACCCACTTTATCTTCTATAGGAATTGCCTAGGGAGATTAGAGTATCGGTCGA	0.738
CTCTTAGTATTACCATGTCCTGTGATTAAGGCCTAGGGAGATTAGAGTATCGGTCGA	1.16
AACATGTAAATATGACCTTTGCTTTTCAAGGCCTAGGGAGATTAGAGTATCGGTCGA	5.13
GGTCAAAGGTCAGTTTCTTTAAGACAAGTGGCCTAGGGAGATTAGAGTATCGGTCGA	5.86
ATAAATAAAGCCCTGGGGTAATAAAAGTGTGCCTAGGGAGATTAGAGTATCGGTCGA	-0.134
CAAGCTTGATCCAGGATCCTTCTTGACCAGGCCTAGGGAGATTAGAGTATCGGTCGA	1.18
GAGTGACCTGGTATTGCAAGTATTTCACCCGCCTAGGGAGATTAGAGTATCGGTCGA	1.59
ACAGGAGATCAGATGGGGTGAACTTTGGACGCCTAGGGAGATTAGAGTATCGGTCGA	9.11
CTGTTTCTTTGTGTGTCAACAGAGTGCTTAGCCTAGGGAGATTAGAGTATCGGTCGA	1.48
TGAACTATTGAACCACCAGATAGAGCTTTTGCCTAGGGAGATTAGAGTATCGGTCGA	0.654

Sequence	binding signal [log2 normalized intensity]
GTTCTATGGGATGACCTTTGAGCAATAGGAGCCTAGGGAGATTAGAGTATCGGTCGA	6.05
ATCCCCCACACCGAGATAGTAGAGATAGTGGCCTAGGGAGATTAGAGTATCGGTCGA	2.5
GTTCAATGCTTCAGTGAGCCTTGACCTTCAGCCTAGGGAGATTAGAGTATCGGTCGA	4.83
ACTACTAACCGAAAGTCTGACCCTTGACCAGCCTAGGGAGATTAGAGTATCGGTCGA	7.2
CATTGACTTTGCCTTTTGGCTAAAGTCCAAGCCTAGGGAGATTAGAGTATCGGTCGA	4.75
GTGAACCTTTGTCCCGTTATGGCACCAAGAGCCTAGGGAGATTAGAGTATCGGTCGA	1.55
TCAGGTGTTGCTCTCTTGCCATTCGTGGATGCCTAGGGAGATTAGAGTATCGGTCGA	0.994
CCAGAGCCTCCAAAGTCCGCTTGCCTGAGGGCCTAGGGAGATTAGAGTATCGGTCGA	-0.939
CTGACATTCTCCACTTGGTGACTGTCATTTGCCTAGGGAGATTAGAGTATCGGTCGA	0.274
CTCTCCCTCCTCTCTGAGCAGTCAAACTGGGCCTAGGGAGATTAGAGTATCGGTCGA	1.89
ATTGACATTTGGGGTCAGATAATTCTTTGCGCCTAGGGAGATTAGAGTATCGGTCGA	2.42
CCTATGGTATGTATGGAATGTCACTTTCTGGCCTAGGGAGATTAGAGTATCGGTCGA	1.79
CCCTTCCTGCTTCCAGGCTTGTACCTTGACGCCTAGGGAGATTAGAGTATCGGTCGA	3.23
CTTTAACGACCTTTGGACTTGAATTATCCTGCCTAGGGAGATTAGAGTATCGGTCGA	8.83
ACAGAAGAAGGAAAAGGCCTGACCTTTGCCGCCTAGGGAGATTAGAGTATCGGTCGA	5.58
AATAGCCCCAAATTCCTTTCAAACTGTATTGCCTAGGGAGATTAGAGTATCGGTCGA	1.37
AAAAGTGACCTTTGCTCCAGTTCCCAATAAGCCTAGGGAGATTAGAGTATCGGTCGA	7.02
TCTTAGGAAAGAACAGGTCAAAGGTCAGTTGCCTAGGGAGATTAGAGTATCGGTCGA	9.61
CGGACTTTGTCCTTTGATTTTTTAAAGTAAGCCTAGGGAGATTAGAGTATCGGTCGA	5.37
TTATCATGTGGTATTAACATGTAAATATGAGCCTAGGGAGATTAGAGTATCGGTCGA	1.36
TTTTTTTTTTGAGATGGAATCTTGCCCTGTGCCTAGGGAGATTAGAGTATCGGTCGA	3.54
GCCTTATTATCTGCTTTTATGACCTTTGACGCCTAGGGAGATTAGAGTATCGGTCGA	8.05
CGCATTTCTGCTTCTTCTCATTCTTGGAATGCCTAGGGAGATTAGAGTATCGGTCGA	1.49
CCAATTCACAGAACTCCCTAAGTGGCCTCAGCCTAGGGAGATTAGAGTATCGGTCGA	0.0537
CTTTAGCACCTTCATCCAAAGATGACCTTTGCCTAGGGAGATTAGAGTATCGGTCGA	8.24
CCTGACCCCCAGTGGAATGTGCCCTTTGACGCCTAGGGAGATTAGAGTATCGGTCGA	5.75
CAGAGCTGTCGTCCCAGGGCAAAGGTCACCGCCTAGGGAGATTAGAGTATCGGTCGA	8.47
